# Bioassay records: PubChem BioAssay, several laboratories
# GalR3 antagonist: human GalR3 antagonism; HEK293 GalR3-CNG cAMP membrane potential fluorescence; galR3 body fused to GalR1 C-terminus; inhibition, % at 3 µM; hit rate 0.44% among 360,000; O60755;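 active = inhibition above the screen-wide average plus 3 SD, cut at about 13% in these data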;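 also: forskolin and galanin both at EC90 stimulate the cells; cAMP rise reported by CNG channel membrane potential dye signal; 0% = forskolin plus galanin with DMSO and 100% = forskolin alone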
# Target sequence (O60755 1-299 limits assumed): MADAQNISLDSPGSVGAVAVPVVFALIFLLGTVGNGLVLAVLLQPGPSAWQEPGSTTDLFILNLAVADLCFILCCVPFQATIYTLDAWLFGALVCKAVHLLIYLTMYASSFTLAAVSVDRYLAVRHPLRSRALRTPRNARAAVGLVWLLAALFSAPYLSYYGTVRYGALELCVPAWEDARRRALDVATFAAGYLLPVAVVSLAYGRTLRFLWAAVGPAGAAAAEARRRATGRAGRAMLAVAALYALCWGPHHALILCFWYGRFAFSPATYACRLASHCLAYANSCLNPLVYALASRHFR
# Gli-Sufu block: blocks Gli-Sufu signaling in a luciferase reporter; Sufu-KO-LIGHT fibroblasts, Gli luciferase reporter luminescence; inhibition, % at 5 µM; hit rate 0.74% among 340,000;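 active = inhibition above about 55%, limit read from the data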;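 also: 0% = DMSO-treated cells and 100% = wells with medium but no cells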
# aDG glyco act: increases alpha dystroglycan glycosylation. Pro5-aDG cells, alpha-DG glycosylation AlphaScreen (IIH6); 0% Pro5, 100% B10-LARGE cell signal. activation, % at 10 µM. hit rate 0.22% among 360,000;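 active = activation of at least 8% versus controls, or a plate z-score of at least 8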;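 also: Pro5 are CHO cells carrying HIG-tagged alpha-DG that lacks glycosylation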
# COUP-TFII inh: blocks human COUP-TFII nuclear receptor | hit rate 0.7% among 370,000 | AID 686940 | inhibition, % at 8.6 µM | HEK293T NGFI-A luciferase reporter, luminescence;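 active = inhibition above a per-plate cutoff, mean inhibition of test wells between control levels plus 3 SD, cut at about 38% in these data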;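 also: cells cotransfected with COUP-TFII expression vector driving the NGFI-A reporter; 0% = median of COUP-TF2 test wells and 100% = reporter-only cells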
# Target sequence (P24468 whole entry, looked up): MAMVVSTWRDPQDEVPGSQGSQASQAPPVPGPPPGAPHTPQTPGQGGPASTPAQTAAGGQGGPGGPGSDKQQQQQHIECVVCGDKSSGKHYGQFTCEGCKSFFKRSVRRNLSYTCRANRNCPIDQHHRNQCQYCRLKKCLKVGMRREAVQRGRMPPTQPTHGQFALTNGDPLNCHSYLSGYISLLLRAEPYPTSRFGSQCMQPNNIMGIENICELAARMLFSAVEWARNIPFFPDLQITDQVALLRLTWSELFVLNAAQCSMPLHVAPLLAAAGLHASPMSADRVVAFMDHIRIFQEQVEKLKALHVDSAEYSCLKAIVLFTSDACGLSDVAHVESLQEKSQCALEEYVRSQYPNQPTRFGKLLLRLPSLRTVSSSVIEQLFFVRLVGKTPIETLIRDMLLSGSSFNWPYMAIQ
# Env fusion inh: HIV envelope-mediated fusion inhibition. inhibition, % at 12.3 µM. hit rate 1.1% among 360,000. AID 651610. HeLa-JRFL Env/CEM21 cell fusion, luciferase;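 active = mean replicate inhibition score of at least 50 and every replicate individually at or above 50; inconclusive = only one of the two criteria met; inactive = mean below 50 and not all replicates reaching 50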;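 also: 0% = plate neutral controls and 100% = maraviroc near 300 nM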
# GalR3 conf: GalR3 (human) antagonism, confirmation. shares compounds with GalR3 antagonist. HEK293 GalR3 CNG cAMP biosensor, membrane potential fluorescence; galR3 fused to GalR1 carboxy tail; challenged with forskolin and galanin at EC90. inhibition, % at 3 µM. hit rate 59% among 1,600. AID 652245;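 active = inhibition above the primary screen's cutoff, the mean inhibition of all screened compounds plus 3 SD, cut at about 13% in these data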;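 also: 0% = forskolin plus galanin and 100% = forskolin alone with DMSO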
# HEK-CNG parental: acts as nonspecific agonist in parental HEK-CNG cells; shares compounds with GalR3 antagonist; HEK293-CNG parental cells, cAMP membrane potential fluorescence; normalised: DMSO wells 0%, forskolin wells 100%; activation, % at 3 µM; hit rate 10% among 1,600; in the data active = activation above about 1.3%
# Numbers without * were called inactive; ? = inconclusive; . = no result shown; [ ] = dose if it differs, or a comment. Compounds with a hit are over-represented: about 2.1% of the library has one in this group of screens.
SMILES,GalR3 antagonist,Gli-Sufu block,aDG glyco act,COUP-TFII inh,Env fusion inh,GalR3 conf,HEK-CNG parental
C=C1CCN([C@H](C(=O)O)C(C)C)S(=O)(=O)c2ccccc21,-1.9,-9.2,0.0,8.7,-12.1,.,.
C[C@@H]1CN([C@@H](C)CO)C(=O)c2cccc(NC(=O)Nc3ccc(C(F)(F)F)cc3)c2O[C@H]1CN(C)Cc1ccccc1,.,.,.,.,30.4[16.7 µM],.,.
Cc1ccc(-n2nc(C)c(/C=N/n3c(C)n[nH]c3=S)c2Cl)cc1,.,-8.6,-0.2,-0.7,12.9,10.8,0.7
C/C=C/c1cnc2c(c1)C(=O)N([C@H](C)CO)C[C@@H](C)[C@@H](CN(C)S(=O)(=O)c1ccccc1F)O2,.,.,.,.,27.7[16.7 µM],.,.
O=C(C1CC1)N1CCC(C(O)(c2ccccc2)c2ccccc2)CC1,-4.8,19.4,0.0,-3.5,6.3,.,.
CN(C)S(=O)(=O)N1CCC(Oc2ccc(C(=O)NC3Cc4ccccc4C3)cc2)CC1,30.2*,8.1,0.0,23.3,7.5,99.3*,-0.3
COc1ccc(-n2c(C)c([N+](=O)[O-])c3ccc(O)c(CN4CCCCC4)c32)cc1,-6.3,-12.7,-0.4,34.4,?,.,.
O=C(CSc1ncc(C(F)(F)F)cc1Cl)NCC1CCCO1 (configuration not stated),13.3*,-2.3,0.0,-23.0,12.8,1.8,0.7
CN(C)c1ccc2c(c1)[C@H]1C[C@@H](CC(=O)NCc3cccc(F)c3)O[C@@H](CO)[C@H]1O2,.,.,.,.,-11.5[16.7 µM],.,.
N#C/C(=C\c1ccccc1)C(=O)Nc1nncs1,15.5*,-0.5,0.0,8.0,-10.5,8.9,0.3
C[C@@H]1CCCCO[C@@H](CN(C)Cc2ccccc2)[C@@H](C)CN([C@@H](C)CO)C(=O)c2cc(NS(=O)(=O)c3ccc(Cl)cc3)ccc2O1,.,.,.,.,18.4[16.7 µM],.,.
C[C@H](CO)N1C[C@H](C)[C@@H](CN(C)C(=O)CN(C)C)Oc2cc(C3=CCCC3)ccc2S1(=O)=O,.,.,.,.,-1.8[16.7 µM],.,.
COc1ccc(-c2cc(C(F)(F)F)nc(S(C)(=O)=O)n2)cc1,31.8*,-8.1,0.4,-51.3,?,13.4*,1.1
Cc1ccc(C(=O)N2CCCC(CCC(=O)N3CCN(c4ccccn4)CC3)C2)cn1 (configuration not stated),12.7*,2.1,-0.1,9.1,8.3,8.3,-0.2
CCn1nnnc1SCC(=O)Nc1ccc(F)cc1,14.2*,-13.9,-0.1,1.4,-4.7,71.0*,0.1
Nc1ncnc2c1ncn2[C@@H]1O[C@H](CNCc2ccc(-c3cc(C(F)(F)F)ccc3Cl)o2)[C@@H](O)[C@H]1O,41.9*,-1.0,-0.2,-47.1,-120.8,54.3*,0.4
Cc1ccc(C2CC(c3cccs3)=NN2C(=O)CSc2nc(=O)n3cc(C)ccc3n2)cc1 (configuration not stated),-4.4,2.3,0.3,14.2,2.4,.,.
S=C(NC1CCCCC1)N1CCOCCOCCN(C(=S)NC2CCCCC2)CCOCCOCC1,2.7,3.1,0.6,-2.8,39.7,.,.
COc1ccc(C(C(=O)NC2CCCC2)N(C(=O)c2ccco2)c2ccc(OC)c(OC)c2)cc1 (configuration not stated),-3.0,-2.4,-0.1,3.0,-381.5,.,.
COc1ccc(C(=O)C2CCCN(C(=O)c3ccoc3C)C2)cc1F (configuration not stated),12.6*,1.2,0.0,2.7,-1.1,8.4,0.4
O=C(CN1C(=O)/C(=C\C=C\c2ccccc2)SC1=S)Nc1ccc(F)cc1,-1.8,-17.2,-0.2,-2.8,11.3,.,.
Cc1ccc(Nc2c(-c3ccc(N4CCOCC4)cc3)nc3cnccn23)cc1,16.0*,-8.6,0.2,-13.8,3.5,5.9,-0.4
Nc1ncnc2c1ncn2[C@@H]1O[C@H](C(=O)N[C@H]2c3ccccc3C[C@H]2O)[C@@H](O)[C@H]1O,20.1*,.,-0.2,-17.6,-0.7,31.4*,1.3*
CCCNC(=O)C[C@@H]1C[C@H]2c3cc(NC(=O)Nc4ccccc4)ccc3O[C@H]2[C@@H](CO)O1,.,.,.,.,19.7[16.7 µM],.,.
COc1ccc(Cn2c(=O)[nH]c3cc(C(=O)N4CCN(Cc5ccccc5)CC4)ccc3c2=O)cc1,65.0*,7.2,0.7,34.4,23.9*,88.3*,-0.5
SMILES,GalR3 antagonist,Gli-Sufu block,aDG glyco act,COUP-TFII inh,Env fusion inh,GalR3 conf,HEK-CNG parental
CCCN1C(=O)c2[nH]nc(-c3cc(Cl)c(C)cc3O)c2C1c1ccc(O)c(OC)c1 (configuration not stated),20.5*,11.9,0.0,-10.5,17.2,3.7,0.1
Cc1ccc(C(=O)OC(C(=O)Nc2ccc(Cl)cc2C(F)(F)F)c2ccccc2)cc1 (configuration not stated),-1.1,-11.4,0.3,-1.2,-34.3,.,.
CSc1ncccc1C(=O)NCC(c1cccs1)N1CCOCC1 (configuration not stated),16.5*,-5.2,0.0,-5.2,-35.6,-0.6,0.1
Cc1c(C(=O)N2CCc3ccccc32)cnn1C,.,-8.4,-0.1,-13.0,6.1,5.7,-0.1
CCCCNC(=O)C[C@@H]1C[C@@]2(C(=O)OCC)CCCC=C2N(CCc2ccc(OC)c(OC)c2)C1=O,-4.0,.,0.0,13.1,-14.1,.,.
O=C1[C@H](Cc2ccccc2)NCCCC[C@@H](c2ccc(Cl)cc2)N1Cc1ccccc1,.,7.8,1.3,4.0,19.3,1.3,2.3*
Cc1ccc(S(=O)(=O)N2CCCCCC2)cc1C(=O)NCc1ccccn1,-5.7,-22.6,-0.1,2.2,1.7,.,.
COc1ccc(Br)cc1/C(C)=N/NC1=NCCN1,85.4*,25.5,4.5,31.8,.,32.4*,2.1*
CNCC(O)c1ccc(OC(=O)C(C)(C)C)c(OC(=O)C(C)(C)C)c1 (configuration not stated),54.6*,-3.1,0.0,-54.7,-14.4,63.1*,13.5*
Nc1cc(=O)[nH]c(SCC(=O)NCC2CCCO2)n1 (configuration not stated),12.8*,-0.9,0.6,-9.2,0.7,-4.4,0.2
O=C(O)c1cccc(Nc2nc(N3CCOCC3)nc(N3CCOCC3)n2)c1,-2.4,-3.4,-0.3,-3.3,-5.6,.,.
O=c1ccc2ccccc2c2ccccc12,3.8,.,-0.1,0.6,-3.2,.,.
CCc1cccc(NC(=O)CN(C)S(=O)(=O)c2cccs2)c1,14.1*,-8.4,0.1,-24.3,19.3,12.0,-0.3
CCC(=O)c1ccc(OCC(=O)O)cc1,.,12.6,0.0,-2.9,.,-1.7,0.1
CC1(C)CC(=O)C=C(c2ccc(Oc3ccccc3)cc2)C1=O,-7.0,.,-0.1,7.5,15.6,.,.
O=C(NC(Cc1ccccc1)C(=O)O)/C(=C/c1ccccc1)NC(=O)c1ccco1 (configuration not stated),16.1*,-11.4,0.2,-13.4,-17.4,7.7,0.1
COc1ccc(N2CCN(Cc3nc4c(c(=O)[nH]c(=O)n4C)n3CC(C)=O)CC2)cc1,13.2*,0.7,-0.1,-5.4,-1.6,1.1,0.2
